Compound activity from PubChem BioAssay.
The list is not random: actives were taken first. Their share in the collection is about 19%.
HT1080 IDH1KD tx: toxicity to HT-1080 IDH1 knockdown cells (counter line). HT-1080 IDH1 knockdown viability, ATP luminescence, 48 h. Potency, µM (series often up to 46.1 µM), without a hit: top-dose activity, negative = toxicity, hits mostly cytotoxic. AID 686971. actives 2% (n = 360,000);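 also: potency is read from the fitted curve at half-maximal effect; 0% = DMSO wells and -100% = cell-free medium wells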
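In this qHTS, HT-1080 cells depleted of IDH1 are exposed for 48 h at 37 °C to compound titrations. Toxicity is scored from CellTiter-Glo luminescence, with DMSO as full viability and medium alone as none.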
HT1080-NT tox: kills 2HG-producing HT-1080-NT fibrosarcoma cells | HT-1080-NT fibrosarcoma viability, CellTiter-Glo ATP luminescence, 48 h | Potency, µM (doses to about 46.1 µM), inactives show at the highest dose activity, negative = less viability, actives largely listed as cytotoxic | actives 1.6% (n = 360,000);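 also: NT is the 2HG producing partner of a matched IDH1 knockdown line; potency is read from the fitted curve at half-maximal effect; 0% = DMSO-treated cells and -100% = media-only wells without cells; nearly all actives have a fitted effect of over 55% in size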
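Viability by CellTiter-Glo luminescence after 48 h compound exposure at 37C of HT-1080-NT cells (750/well, RPMI, 5% FBS). % activity scaled between DMSO wells and medium-only wells, then curve-fitted and categorized by curve class.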
IL1B secr inh: inhibitors of inflammasome signaling (IL-1 beta secretion); THP-1 LPS/ATP IL-1B secretion, AlphaLISA, 16 h; hits give low values; activity change, % at 57.5 µM; actives 4.7% (n = 360,000); AID 743279; in the data active = activity change below about -50%; inconclusive = mostly about -30% to -49%
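Secreted IL-1B measured by AlphaLISA bead assay after 16 h compound exposure of THP-1 cells; compounds (final up to 57.5 uM) added 1 h before LPS (250 ng/mL) and ATP (1.25 mM) stimulation; lower signal means less secretion.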
TDP1 cell noCPT: qHTS for Inhibitors of human tyrosyl-DNA phosphodiesterase 1 (TDP1): qHTS in cells in absence of CPT; AID 686978, 2013; DT40 Tdp1-/- hTDP1 cells, no CPT, ATP luminescence, 48 h; actives 15% (n = 420,000); Potency, µM (titrated, usually from 46.2 µM), without a hit: top-dose activity change, negative = growth inhibition, hits mostly inhibitors; also: potency is read from the fitted curve at half-maximal effect; nearly all actives have a fitted effect of over 55% in size
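A cellular qHTS used chicken DT40 cells lacking endogenous Tdp1 but carrying stably transfected human TDP1. Compounds were applied without camptothecin, and cell growth kinetics were judged by ATP-dependent luminescence after ≥48 hr.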
DT40 TDP1 CPT: DT40-hTDP1 cell growth loss with CPT. Potency, µM (titrated, usually from 46.2 µM), for the others: at the top dose activity change, negative = growth inhibition, actives largely listed as inhibitors. chicken DT40 Tdp1-/-;hTDP1 cells + 20 nM CPT, ATP luminescence, 48 h. actives 12% (n = 420,000); also: potency is read from the fitted curve at half-maximal effect; nearly all actives have a fitted effect of over 55% in size
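Chicken DT40 Tdp1-/- cells complemented with human TDP1, 400 cells/well, exposed to compounds plus 20 nM camptothecin for at least 48 h at 37 C; viability read as ATP content by CellTiter-Glo luminescence.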
* marks the source's active call; other numbers are inactive results; i = inactive; u = inconclusive; x = no result given. Unless noted, calls follow the shape of the dose curve; as a rule, active = well fitted curve in the direction sought with a large enough effect; inconclusive = small, poorly fitted or top-dose-only effect, or another doubt; inactive = no such curve, though single readings can be large; an effect the other way counts as inactive or inconclusive. Unless noted, % is scaled to controls: 0 for no effect and ±100 for the full control effect.

SMILES	HT1080 IDH1KD tx	HT1080-NT tox	IL1B secr inh	TDP1 cell noCPT	DT40 TDP1 CPT
Fc1ccc(-c2csc(-c3nc(-c4ccc(Br)s4)cs3)n2)cc1	x	x	x	-20%	10%
COc1ccc(N(CC(=O)Nc2cccc(N(C)S(C)(=O)=O)c2)S(=O)(=O)c2ccc(F)cc2)cc1	-28%	-15%	-18	u	16µM*
COc1cc(-c2cnc3c(NC(C)=O)cc(-c4ccc(N5CCN(C)CC5)cc4)cn23)cc(OC)c1OC	u	u	-87*	4.6µM*	4.6µM*
COc1ccc(Cl)cc1NC(=O)Cn1c(=O)oc2cc(S(=O)(=O)N3CCCCCC3)ccc21	x	x	x	16µM*	u
O=C(N/N=C/c1ccccn1)c1cc(-c2ccc(Cl)s2)[nH]n1	u	u	-3	16µM*	23µM*
O=C1c2ccccc2C(=O)N1OCCCN1C(=O)c2ccccc2S1(=O)=O	1%	5%	15	-10%	-1%
Cc1ccc(SC(=O)c2c([N+](=O)[O-])c(C)nn2C)cc1	u	u	-65*	15µM*	18µM*
C=CCN1C(=O)N(c2ccc(F)cc2)C(=O)C1CC(=O)Nc1ccc(Cl)cc1 (centres undefined)	-17%	4%	-28	-12%	7%
CCC(NC(=O)C1C2C=CC(C2)C1C(=O)O)c1ccc(C)cc1 (centres undefined)	-11%	2%	5	-6%	1%
OCc1ccccc1-c1ccc2nncn2c1	5%	u	33	0%	7%
Cc1cc(N=Cc2c(O)n(-c3cccc(Cl)c3)c(=O)c3ccccc23)no1	-24%	-14%	0	21µM*	12µM*
CCOc1ccc(N(C(C)C(=O)NCCSc2ccc(Cl)cc2)S(C)(=O)=O)cc1 (centres undefined)	x	x	x	26µM*	16µM*
O=C(CCC(=O)NNC(=O)Nc1ccc(Cl)cc1)NCc1ccccc1	0%	2%	-3	-9%	-19%
COc1cccc(N=Nc2ccc3cccnc3c2O)c1	u	-30%	26	1.2µM*	0.58µM*
CCN(CC)c1ccc(CNc2ccc3c(c2)ncn3C(C)(C)C)cc1	-23%	-5%	-24	u	16µM*
Cc1cccc(-n2ncc3c(N4CCCC4)ncnc32)c1	13%	4%	-7	-27%	-31%
Cc1cccc(/C=N/NC(=O)c2c(-c3ccccc3)noc2C)c1O	u	u	135	2.9µM*	18µM*
C[C@@H]1CN([C@H](C)CO)C(=O)CCCn2nncc2CO[C@H]1CN(C)Cc1cccc(C(F)(F)F)c1	-11%	0%	-2	-1%	21µM*
CC12CN3CC(C)(CN(C1)C3c1cc(Br)ccc1O)C2=O (centres undefined)	5%	6%	-6	u	3%
COc1ccc2c(c1)OC[C@H]1[C@H]2N2C(=O)CN(Cc3ccc(F)cc3)C(=O)[C@@]2(C)[C@H]1c1ccccc1	-8%	-9%	-23	u	u
CCC[C@@H](CN1CCC[C@H]1CN1C(N)=NC[C@@H]1Cc1ccccc1)N1C[C@@H](Cc2ccccc2)N(CCCC2CCCC2)C1=N	9%	5%	-83*	u	u
Cc1ccc(NCC(=O)N/N=C\C(Br)=C\c2ccccc2)cc1	16µM*	u	-98*	5.8µM*	3.3µM*
O=C(CCCN1C(=O)/C(=C\c2ccccc2)SC1=S)Nc1ccc(C(=O)O)cc1	-4%	-7%	6	-26%	-3%
Cc1cccc(-c2cc3nc(C)c(C)c(NCCCn4ccnc4)n3n2)c1	u	u	x	15µM*	u
Cc1csc2nc(COC(=O)c3ccc(NC(=O)C(C)C)cc3)cc(=O)n12	x	x	x	26µM*	18µM*
SMILES	HT1080 IDH1KD tx	HT1080-NT tox	IL1B secr inh	TDP1 cell noCPT	DT40 TDP1 CPT
CCOC(=O)N1CCN(C(=O)COc2ccccc2OC)CC1	2%	3%	-10	-1%	11%
CC(/C=C1\SC(=S)N(CC(=O)N2CCN(c3ccccc3)CC2)C1=O)=C\c1ccccc1	0%	-1%	-5	21µM*	21µM*
O=C(CCC(=O)N1CCOc2ccc(Cl)cc21)NCCN1CCOCC1	9%	3%	1	-4%	4%
Cc1ccc(C(=O)C(OC(=O)CNC(=O)COc2ccccc2C)c2ccccc2)cc1 (centres undefined)	x	x	x	-12%	0%
CS(=O)(=O)N1N=C(c2cccs2)CC1c1ccccc1O (centres undefined)	-4%	3%	-4	-7%	-5%
Cc1nn(C)cc1/C=N\NC(=O)c1csc2c1CCCC2	19%	10%	-3	u	u
Cc1nc(-c2ccc(F)cc2)c(CC(=O)Nc2ccc(C)c(S(=O)(=O)N3CCOCC3)c2)s1	-16%	-13%	-15	u	10µM*
C[C@@H]1CCCCO[C@H](CN(C)S(=O)(=O)c2cccs2)[C@@H](C)CN([C@H](C)CO)C(=O)c2cc(NC(=O)C3CCCCC3)ccc2O1	0%	-1%	-4	26µM*	18µM*
COc1ccc(N2C(=O)CC(NNc3nc4ccccc4s3)C2=O)cc1 (centres undefined)	11%	13%	16	0%	-6%
O=C1CC[C@@H](OCc2ccccc2)CCN1CC[C@H](Sc1ccccc1)c1ccccc1	4%	0%	21	18µM*	16µM*
COc1ccccc1CNCC(=O)Nc1cc(S(=O)(=O)N2CCCCCC2)ccc1Cl	-26%	u	-8	u	u
COc1cccc(NC(=S)NC(=O)/C=C/c2ccc(F)cc2)c1	5%	6%	u	18%	-1%
Cc1cc(=O)[nH]c(SCC(=O)Nc2ccc(S(=O)(=O)N3CCCCC3)cc2)n1	1%	-2%	21	-4%	-6%
Clc1ccc(C2=NCCn3nc4ccccc4c32)cc1	-1%	-15%	55	u	u
O=C(COc1cccc(Br)c1)Nc1ccc(Cl)c(S(=O)(=O)N2CCOCC2)c1	-10%	16µM*	u	16µM*	21µM*
CCCCCCOC(=O)/C=C/c1c(C)[nH]c(=O)[nH]c1=O	-8%	-7%	31	4.6µM*	u
Nc1c(C(=O)Nc2ccc3c(c2)OCCO3)nnn1Cc1cccc(Br)c1	13µM*	-28%	-51*	23µM*	u
CN1C/C(=C/c2ccccc2[N+](=O)[O-])C(=O)/C(=C\c2ccccc2[N+](=O)[O-])C1	3.7µM*	2.9µM*	-98*	0.92µM*	0.52µM*
CCOC(=O)c1ccc2c(c1)C1C=CCC1C(C(=O)OCC)N2 (centres undefined)	-7%	-8%	3	u	u
C=CCC[C@H](Cc1ccc(F)cc1)C(=O)OC[C@@H](Cc1c[nH]c2ccccc12)NC(=O)[C@@H](CC=C)CC(=O)N[C@H](CO)Cc1ccccc1	-10%	-4%	-22	15µM*	18µM*
COc1cc2nc(CCc3nc4cc(OC)c(OC)cc4[nH]3)[nH]c2cc1OC	x	x	x	2µM*	5.6µM*
